Measurements: PubChem BioAssay (NCI)
Compounds without any hit were thinned out: in the full panel of roughly 83,000, 20% have a hit.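 How to read the values: 0–100, growth inhibition (40 = 60% inhibited); 0, no net growth; -100 to 0, cell death (-40 = 40% of starting cells died; -100 = all dead).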 Calls of active or inactive are those of the source. The calls were made as follows: active = growth percent below 10; inactive = the rest.

Assays:
Assay in all cases: NCI-60 one-dose screen, 48 h (100 = growth as untreated, 0 = no growth, -100 = all killed)
Conditions in all cases: 10 µM unless noted
SR leukemia = test system: SR leukemia
RPMI-8226 leukemia = test system: RPMI-8226 leukemia
OVCAR-5 ovarian = test system: OVCAR-5 ovarian
OVCAR-4 ovarian = test system: OVCAR-4 ovarian
SK-OV-3 ovarian = test system: SK-OV-3 ovarian
IGROV1 ovarian = test system: IGROV1 ovarian
OVCAR-3 ovarian = test system: OVCAR-3 ovarian
NCI/ADR-RES ovarian = test system: NCI/ADR-RES ovarian
T-47D breast = test system: T-47D breast
BT-549 breast = test system: BT-549 breast
MDA-MB-435 melanoma = test system: MDA-MB-435 melanoma
SW-620 colon = test system: SW-620 colon
MCF7 breast = test system: MCF7 breast
HCT-116 colon = test system: HCT-116 colon
KM12 colon = test system: KM12 colon
OVCAR-8 ovarian = test system: OVCAR-8 ovarian
HS 578T breast = test system: HS 578T breast
HCC-2998 colon = test system: HCC-2998 colon

Measured: growth

CCCc1cc(=O)oc2c3c(c4c(c12)OC(C)(C)C=C4)O[C@@H](C)[C@H](C)C3=O
active: OVCAR-5 ovarian -19.4% | NCI/ADR-RES ovarian 0.517%
inactive: SR leukemia 65.4% | RPMI-8226 leukemia 56.1% | OVCAR-4 ovarian 67.8% | SK-OV-3 ovarian 92.3% | IGROV1 ovarian 74.8% | OVCAR-3 ovarian 86.6% | T-47D breast 41.5% | BT-549 breast 68.7% | MDA-MB-435 melanoma 96.2% | SW-620 colon 71.6% | MCF7 breast 56.4% | HCT-116 colon 35.8% | KM12 colon 70.4%

COc1cc2c(cc1OC)-c1ccc3cc4c(cc3c1N(CCN1CCCC1)C2)OCO4
inactive: OVCAR-5 ovarian 30% | OVCAR-4 ovarian 33.8% | OVCAR-3 ovarian 15.3% | HS 578T breast 16.2% | NCI/ADR-RES ovarian 60.7% | BT-549 breast 21.8% | MDA-MB-435 melanoma 56.4% | HCC-2998 colon 15.7% | KM12 colon 16.7%
active: SR leukemia 1.64% | OVCAR-8 ovarian 6.81% | SK-OV-3 ovarian -13.5% | IGROV1 ovarian 4.12% | T-47D breast -28.3% | SW-620 colon -40.1% | MCF7 breast -6.8% | HCT-116 colon -84.5%

COc1ccc(/C=C2\COc3ccc(O)cc3C2=O)c(OC)c1
inactive: SR leukemia 19.5% | OVCAR-8 ovarian 63.3% | OVCAR-5 ovarian 94.3% | OVCAR-4 ovarian 96.1% | SK-OV-3 ovarian 58% | IGROV1 ovarian 67.3% | OVCAR-3 ovarian 27% | HS 578T breast 66% | NCI/ADR-RES ovarian 33% | T-47D breast 56.4% | BT-549 breast 57.8% | SW-620 colon 54.9% | MCF7 breast 54.7% | HCT-116 colon 61.9% | HCC-2998 colon 89.2% | KM12 colon 24.8%
active: MDA-MB-435 melanoma -30%

COc1ccc(-n2sc(=O)n(Cc3ccc(COC(=O)C(C)c4ccc(CC(C)C)cc4)cc3)c2=O)cc1 (stereo unspecified)
inactive: OVCAR-8 ovarian 50.1% | OVCAR-5 ovarian 63.6% | OVCAR-4 ovarian 18.3% | SK-OV-3 ovarian 96.1% | IGROV1 ovarian 42.5% | HS 578T breast 77.8% | NCI/ADR-RES ovarian 76.7% | T-47D breast 10.6% | BT-549 breast 52.8% | MDA-MB-435 melanoma 22% | MCF7 breast 17.8% | HCC-2998 colon 83.9% | KM12 colon 85.8%
active: SR leukemia -27.4% | OVCAR-3 ovarian -67.3% | SW-620 colon -12.5% | HCT-116 colon -31.9%

O=C(CCc1nc(-c2cccc(Cl)c2)no1)Nc1ccccn1
inactive: SR leukemia 89.1% | OVCAR-8 ovarian 106% | OVCAR-5 ovarian 100% | OVCAR-4 ovarian 107% | SK-OV-3 ovarian 104% | IGROV1 ovarian 90.4% | OVCAR-3 ovarian 108% | HS 578T breast 93.8% | NCI/ADR-RES ovarian 95% | T-47D breast 107% | BT-549 breast 95.7% | MDA-MB-435 melanoma 105% | SW-620 colon 103% | MCF7 breast 90.2% | HCT-116 colon 99.1% | HCC-2998 colon 97.7% | KM12 colon 98%

CC(=O)Nc1ccc(-c2cc3c(NCc4ccc(F)cc4)ncnc3s2)cc1
inactive: SR leukemia 77.2% | OVCAR-8 ovarian 26.9% | OVCAR-5 ovarian 78.1% | OVCAR-4 ovarian 44.5% | SK-OV-3 ovarian 69.5% | IGROV1 ovarian 61.1% | OVCAR-3 ovarian 81.6% | HS 578T breast 70.3% | NCI/ADR-RES ovarian 69.4% | T-47D breast 74% | BT-549 breast 71.7% | MDA-MB-435 melanoma 93% | MCF7 breast 75.7% | HCT-116 colon 80.7% | HCC-2998 colon 90.1% | KM12 colon 99.3%

COc1ccc(OC)c(/C=C2\COc3ccc(O)c(O)c3C2=O)c1
active: SR leukemia 7.03% | IGROV1 ovarian 5.82% | OVCAR-3 ovarian 1.23% | SW-620 colon 9.79% | HCT-116 colon 3.33%
inactive: OVCAR-8 ovarian 24.7% | OVCAR-5 ovarian 31.9% | OVCAR-4 ovarian 27.4% | SK-OV-3 ovarian 45.2% | HS 578T breast 22% | NCI/ADR-RES ovarian 14.1% | T-47D breast 25.2% | BT-549 breast 39% | MDA-MB-435 melanoma 12.1% | MCF7 breast 14.9% | HCC-2998 colon 53.9% | KM12 colon 16.4%

Cc1ccc(NSc2ccccc2[N+](=O)[O-])cc1
inactive: OVCAR-8 ovarian 33.1% | OVCAR-5 ovarian 49.7% | OVCAR-4 ovarian 73.2% | SK-OV-3 ovarian 28.3% | IGROV1 ovarian 38% | HS 578T breast 32.2% | NCI/ADR-RES ovarian 14% | T-47D breast 27.3% | BT-549 breast 34.1% | SW-620 colon 26.9% | MCF7 breast 30.4% | HCT-116 colon 20.3% | HCC-2998 colon 31.4% | KM12 colon 20.3%
active: SR leukemia 9.72% | OVCAR-3 ovarian 7.41% | MDA-MB-435 melanoma -26.2%

Cc1ccc(-n2nnc(C3=NCCc4c3[nH]c3ccc(Cl)cc43)c2C)cc1
inactive: SR leukemia 52.8% | OVCAR-8 ovarian 66.8% | OVCAR-5 ovarian 80.2% | OVCAR-4 ovarian 76.8% | SK-OV-3 ovarian 87% | IGROV1 ovarian 90.5% | OVCAR-3 ovarian 83.5% | HS 578T breast 87.8% | NCI/ADR-RES ovarian 76.3% | T-47D breast 35.7% | BT-549 breast 85.3% | MDA-MB-435 melanoma 78% | SW-620 colon 64.8% | MCF7 breast 77.8% | HCT-116 colon 71.6% | HCC-2998 colon 75.5% | KM12 colon 57.3%

OCCCCc1nccc2c1[nH]c1ccccc12
inactive: SR leukemia 140% | OVCAR-8 ovarian 102% | OVCAR-5 ovarian 98.4% | OVCAR-4 ovarian 89.6% | SK-OV-3 ovarian 112% | IGROV1 ovarian 81.9% | OVCAR-3 ovarian 105% | HS 578T breast 106% | NCI/ADR-RES ovarian 108% | T-47D breast 110% | BT-549 breast 57.5% | MDA-MB-435 melanoma 85.7% | SW-620 colon 108% | MCF7 breast 89% | HCT-116 colon 101% | KM12 colon 110%

O=C1/C(=C/c2ccccc2[N+](=O)[O-])COc2ccc(O)c(O)c21
active: SR leukemia 3.56% | OVCAR-5 ovarian -33% | OVCAR-4 ovarian 2.9% | IGROV1 ovarian -6.14% | OVCAR-3 ovarian -63.2% | HS 578T breast -0.42% | NCI/ADR-RES ovarian 5.96% | MDA-MB-435 melanoma -62.2% | SW-620 colon -38.7% | MCF7 breast 6.98% | HCT-116 colon -15.4% | HCC-2998 colon -46.5% | KM12 colon -3.65%
inactive: OVCAR-8 ovarian 10.3% | SK-OV-3 ovarian 40.8% | T-47D breast 12.4% | BT-549 breast 21.3%

Cn1cc(-c2ccc3nc(-c4ccc(CC(=O)Nc5cc(C(C)(C)C)no5)cc4)cnc3c2)cn1
active: IGROV1 ovarian -2.97% [30 µM] | KM12 colon 6.95% [30 µM]
inactive: SR leukemia 15.2% [30 µM] | OVCAR-8 ovarian 31.5% [30 µM] | OVCAR-5 ovarian 44.8% [30 µM] | OVCAR-4 ovarian 28.7% [30 µM] | SK-OV-3 ovarian 11.2% [30 µM] | OVCAR-3 ovarian 29.6% [30 µM] | HS 578T breast 21.9% [30 µM] | NCI/ADR-RES ovarian 19.8% [30 µM] | T-47D breast 26% [30 µM] | BT-549 breast 53.3% [30 µM] | MDA-MB-435 melanoma 26.2% [30 µM] | SW-620 colon 34.5% [30 µM] | MCF7 breast 87.1% [30 µM] | HCT-116 colon 15.3% [30 µM] | HCC-2998 colon 47.3% [30 µM]

CC(=O)C(C(C)=O)c1nc2sc3cc(Cl)ccc3n2c(=N)c1C#N
inactive: SR leukemia 33.6% | OVCAR-8 ovarian 90.5% | OVCAR-5 ovarian 94.8% | OVCAR-4 ovarian 71.9% | SK-OV-3 ovarian 93.8% | IGROV1 ovarian 70.4% | OVCAR-3 ovarian 86.1% | HS 578T breast 48.5% | NCI/ADR-RES ovarian 88.3% | T-47D breast 75.8% | MDA-MB-435 melanoma 111% | SW-620 colon 95.9% | MCF7 breast 57.9% | HCT-116 colon 87.5% | HCC-2998 colon 106% | KM12 colon 82.4%

N=c1ccn2c(n1)OC1C(O)C(CO)OC12 (stereo unspecified)
inactive: SR leukemia 181% | OVCAR-8 ovarian 28.8% | OVCAR-5 ovarian 71.2% | OVCAR-4 ovarian 52.4% | SK-OV-3 ovarian 47% | IGROV1 ovarian 12.6% | OVCAR-3 ovarian 67.1% | HS 578T breast 85.2% | NCI/ADR-RES ovarian 31.8% | T-47D breast 61% | BT-549 breast 44.9% | MDA-MB-435 melanoma 46.8% | MCF7 breast 14.9% | HCT-116 colon 18.3% | KM12 colon 50.6%

COc1ccc(-c2nnc(-c3ccc4c(c3)nc(-c3ccccc3)n4C3CCCCC3)o2)cc1
inactive: SR leukemia 58.3% | OVCAR-8 ovarian 30.8% | OVCAR-5 ovarian 95.4% | OVCAR-4 ovarian 51% | SK-OV-3 ovarian 84.2% | IGROV1 ovarian 89.4% | OVCAR-3 ovarian 43% | HS 578T breast 103% | NCI/ADR-RES ovarian 40.1% | BT-549 breast 30.9% | MDA-MB-435 melanoma 59.6% | SW-620 colon 71.3% | MCF7 breast 33.2% | HCT-116 colon 34.7% | HCC-2998 colon 81.5% | KM12 colon 39.9%
active: T-47D breast 4.1%

CC(C)(C)N1CC(OC(N)=O)C1
inactive: SR leukemia 128% | OVCAR-8 ovarian 84.9% | OVCAR-5 ovarian 110% | OVCAR-4 ovarian 101% | SK-OV-3 ovarian 113% | IGROV1 ovarian 110% | OVCAR-3 ovarian 120% | HS 578T breast 116% | NCI/ADR-RES ovarian 117% | T-47D breast 93.3% | BT-549 breast 94.4% | MDA-MB-435 melanoma 96.5% | SW-620 colon 104% | MCF7 breast 102% | HCT-116 colon 99.4% | KM12 colon 108%

CCOC(=O)c1cnn2c(-c3ccc(Cl)cc3)nc(NCc3ccccc3)nc12
inactive: SR leukemia 44.5% | OVCAR-8 ovarian 30.5% | OVCAR-5 ovarian 100% | SK-OV-3 ovarian 112% | IGROV1 ovarian 64.8% | OVCAR-3 ovarian 29.9% | HS 578T breast 79.5% | NCI/ADR-RES ovarian 26.3% | T-47D breast 43.3% | BT-549 breast 101% | MDA-MB-435 melanoma 56.2% | HCC-2998 colon 83.9% | KM12 colon 54%
active: OVCAR-4 ovarian 5.61% | SW-620 colon 4.94% | MCF7 breast 5.18% | HCT-116 colon -15.5%
